Measurements published in the supplement of paper PMC7156485.
± gives the standard deviation of the averaged measurements.

Assays:
Conditions in all cases: concentration: 10 µM; 24 h
HCC1569 [1] = assay: cell number relative to DMSO (% of DMSO); higher = more cells (less growth inhibition / toxicity)
Outline: (§1)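 H1.0 nuclear intensity or cell number is expressed as percent of the plate control, with the median of replicates taken. HCC1569 and TDF cells were treated with compounds at 10 µM for 24 h at 37 °C, in triplicate, then fixed and immunostained for H1.0 with DAPI as a nuclear stain. HCC1569 values were smoothed to correct for positional effects.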

TDF [2] = assay: as above
Outline: as §1

TDF [3] = assay: H1.0 immunofluorescence intensity relative to DMSO (% of DMSO); higher = stronger H1.0 induction, active = 120 or more
Outline: as §1

HCC1569 [4] = assay: H1.0 immunofluorescence intensity relative to DMSO (% of DMSO); higher = stronger H1.0 induction, active = 140 or more
Outline: as §1
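Throughout, for H1.0 immunofluorescence intensity relative to DMSO: TDF is a line of transformed human dermal fibroblasts of mesenchymal origin.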
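Throughout, for cell number relative to DMSO: TDF denotes transformed human dermal fibroblasts of mesenchymal origin.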

Structure (SMILES)	cell number (HCC1569 [1])	cell number (TDF [2])	H1.0 immunofluorescence intensity (TDF [3])	H1.0 immunofluorescence intensity (HCC1569 [4])
CC(C)=CCc1cc2c(cc1O)oc(=O)c1c3ccc(O)cc3oc21	106	95.7	94.4 (inactive)	106 (inactive)
CCCCNc1ccc(C(=O)OCCN(C)C)cc1.Cl [Tetracaine hydrochloride]	100	101	102 (inactive)	95.8 (inactive)
CCCCCCCCCCCC(=O)O [Dodecanoic acid]	100	102	103 (inactive)	101 (inactive)
O=c1c(O)c(-c2ccc(O)c(O)c2)oc2cc(O)ccc12 [Fisetin]	95.8	95.8	96 (inactive)	101 (inactive)
CCCCCC=CCC=CCC=CCC=CCCCC(=O)O [Arachidonic acid]	104 ± 6.4	93.9 ± 1.1	101 (inactive)	105 (inactive)
CC(OC1OCCN(Cc2nc(=O)[nH][nH]2)C1c1ccc(F)cc1)c1cc(C(F)(F)F)cc(C(F)(F)F)c1 (stereo unspecified) [Aprepitant]	101	96.8	99.3 (inactive)	107 (inactive)
O=C1NCN(c2ccccc2)C12CCN(CCCC(c1ccc(F)cc1)c1ccc(F)cc1)CC2 [Fluspirilene]	82.7 ± 16	87.1 ± 7.5	106 (inactive)	126 (inactive)
CCn1c(=O)[nH]c2cc(Cl)c(Cl)cc21	99.9	94.4	99.5 (inactive)	95.7 (inactive)
CC(Cc1ccc(O)c(O)c1)(NN)C(=O)O (stereo not drawn) [S-(-)-Carbidopa]	106	112	91.7 (inactive)	90 (inactive)
CCCCCC(O)C=CC1C(O)CC(O)C1CC(=O)CCCCC(=O)O (stereo unspecified) [6-Keto-prostaglandin F1a]	101	91.3	102 (inactive)	108 (inactive)
CN(C)CCOc1ccc(C(=C(CCCl)c2ccccc2)c2ccccc2)cc1 [Toremifene]	97.2	104	102 (inactive)	122 (inactive)
Nc1nc(=O)n(C2CSC(CO)O2)cc1F (stereo unspecified) [Emtricitabine]	105	99.4	96.1 (inactive)	105 (inactive)
CCN(CC)C(=O)C(C#N)=Cc1cc(O)c(O)c([N+](=O)[O-])c1 [Entacapone]	98.2	92	95.3 (inactive)	105 (inactive)
COC(=O)c1c(C)[nH]c(C)c1C(=O)c1ccccc1Cc1ccccc1	102	102	92.3 (inactive)	129 (inactive)
COc1ccnc(CS(=O)c2nc3ccc(OC(F)F)cc3[nH]2)c1OC (stereo unspecified) [Pantoprazole]	100	105	102 (inactive)	103 (inactive)
COc1cc(C=Cc2ccccc2)oc(=O)c1 [5,6-Dehydrokawain]	104	97.5	99 (inactive)	92.6 (inactive)
CCCCCC=CCC=CCC=CCC=CCCCC(=O)C(F)(F)F	104	96.7	95.3 (inactive)	95.1 (inactive)
CCC(=O)OC(OP(=O)(CCCCc1ccccc1)CC(=O)N1CC(C2CCCCC2)CC1C(=O)O)C(C)C (stereo unspecified) [Fosinopril]	99.8	86	96 (inactive)	101 (inactive)
Cc1cnc(NC(=O)C2=C(O)c3ccccc3S(=O)(=O)N2C)s1 [Meloxicam]	103	105	96.1 (inactive)	104 (inactive)
Clc1ccc(CCC(Cn2ccnc2)Sc2c(Cl)cccc2Cl)cc1.O=[N+]([O-])O (stereo unspecified) [Butoconazole nitrate]	98.1	99.7	93 (inactive)	115 (inactive)
CNCC(O)c1ccc(O)c(O)c1.O=C(O)C(O)C(O)C(=O)O [L-(+)-Epinephrine tartrate]	104	97	93.2 (inactive)	106 (inactive)
CCCCCC=CC=CC(O)CCCCCCCC(=O)O (stereo unspecified)	104	100	100 (inactive)	100 (inactive)
CCCCCCCCCCCCCCCCCCCCCCC(=O)O [Tricosanoic acid]	99.7	99.8	105 (inactive)	105 (inactive)
C=C1NC(=O)C2=C(CCSC2)N1	102	99.5	95.5 (inactive)	92.2 (inactive)
